A selection: hits, their analogues and other compounds. The true share with any hit is near 7.3%.
KinaseGlo FLuc: Counterscreen for Luciferase (Kinase-Glo TM) Inhibition; Kinase-Glo luciferase, ATP luminescence, 8 min; Potency, µM (titrated, usually from 38.3 µM), without a hit: at the top dose activity change, negative = inhibition, usual class: inhibitors; 0.28% of 200,000 active; further: on the % scale 0 is the no-effect control and ±100 the full control effect; nearly all actives have a fitted effect of over 60% in size
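Compounds were added to a substrate mix at pH 7.2 (50 mM imidazole, 10 uM ATP, within the enzyme's linear range), followed by Kinase-Glo detection reagent; luminescence was measured after 8 minutes at ambient temperature.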
SMN2 splice enh: qHTS Assay for Enhancers of SMN2 Splice Variant Expression; HEK293 SMN2-luciferase splicing reporter, luminescence, 30-36 h; Potency, µM (highest dose often 46.1 µM), for the others: at the highest dose activity change, positive = activation, actives largely listed as activators; AID 1458, 2008; 2.8% of 210,000 active; further: % of control where 0% means no effect; nearly all actives have a fitted effect of over 55% in size
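qHTS luciferase splicing reporter: luminescence rises when SMN2 exon 7 is included in transfected HEK293 cells. Compound exposure lasted 30-36 h at 37C, with 4.5 mM final sodium butyrate as control, followed by a ONE-Glo read.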
Rab9 prom act: qHTS Assay for Rab9 Promoter Activators; 2.8% of 320,000 active; Huh7 Rab9 promoter-luciferase reporter, luminescence, 24 h; Potency, µM (top dose mostly 9.22 µM), for inactives: top-dose activation, negative = inhibition, usual class: activators; AID 485297, 2010; further: % of control where 0% means no effect; nearly all actives have a fitted effect of over 60% in size
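Huh7 reporter line, Rab9 promoter upstream of luciferase. Compound exposure 24 h at 37 °C in reduced-serum medium with 10% FBS. Read-out: luminescence.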
NPC1 promoter act: qHTS Assay for NPC1 Promoter Activators. AID 485313, 2010. 2.4% of 320,000 active. Huh7 NPC1 promoter luciferase reporter, 24 h. Potency, µM (titrated, usually from 9.22 µM), for inactives: top-dose activation, most hits filed as activators; further: % of control where 0% means no effect; nearly all actives have a fitted effect of over 60% in size
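Compounds in DMSO were transferred onto Huh7 NPC1-luciferase reporter cells pre-incubated 2 h; after 24 h at 37 °C, Amplite reagent was dispensed and luminescence recorded 10 min later.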
ELG1 genotoxic: qHTS screen for small molecules that induce genotoxicity in human embryonic kidney (HEK293T) cells expressing luciferase-tagged ELG1 | HEK293T ELG1-luciferase reporter, luminescence, 16 h | Potency, µM (series often up to 46 µM), for inactives: at the top dose activity change, positive = activation, usual class: activators | 1.3% of 330,000 active | AID 504466, 2011; further: % of control where 0% means no effect; nearly all actives have a fitted effect of over 60% in size
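Step 1: seed 2,000 HEK293T ELG1-luciferase cells per well. Step 2: add compound or DMSO, incubate 16 hr at 37 °C. Step 3: ONE-Glo, 30 min at room temperature, read luminescence.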
FLuc modulator: qHTS profiling assay for firefly luciferase inhibitor/activator using purifed enzyme and Km concentrations of substrates (counterscreen for miR-21 project); 6.9% of 360,000 active; purified FLuc, Km substrates, luminescence inhibition; AID 588342, 2011; Potency, µM (series often up to 57.5 µM), for the others: top-dose activity change, negative = inhibition, usual class: inhibitors; Luciferin 4-monooxygenase (Photinus pyralis), P08659;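 further: plate controls were vehicle for no effect and reference inhibitor for full effect; nearly all actives have a fitted effect of over 55% in size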
Target sequence (P08659 whole entry, looked up): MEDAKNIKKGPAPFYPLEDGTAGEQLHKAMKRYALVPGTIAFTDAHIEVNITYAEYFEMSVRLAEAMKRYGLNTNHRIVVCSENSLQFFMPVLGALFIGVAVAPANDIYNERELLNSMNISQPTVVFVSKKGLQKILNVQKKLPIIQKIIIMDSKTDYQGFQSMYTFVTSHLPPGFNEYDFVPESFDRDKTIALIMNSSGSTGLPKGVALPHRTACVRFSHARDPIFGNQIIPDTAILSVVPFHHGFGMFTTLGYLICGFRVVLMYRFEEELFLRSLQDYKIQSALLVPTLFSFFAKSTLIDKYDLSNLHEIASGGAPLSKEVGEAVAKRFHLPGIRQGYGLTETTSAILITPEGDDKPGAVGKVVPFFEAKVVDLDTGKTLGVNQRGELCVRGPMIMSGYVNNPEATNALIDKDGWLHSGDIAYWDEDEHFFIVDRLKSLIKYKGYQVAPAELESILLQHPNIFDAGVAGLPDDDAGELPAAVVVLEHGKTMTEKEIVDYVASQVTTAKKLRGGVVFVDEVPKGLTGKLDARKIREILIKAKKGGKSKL
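Purified P. pyralis luciferase, 10 nM final, with Km-level 10 uM D-luciferin and 10 uM ATP in 50 mM Tris acetate pH 7.5, 10 mM Mg acetate, 0.01% Tween-20, 0.05% BSA; 6-point qHTS titration about 60 µM downward; luminescence read.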
The depositor's hits bear a star; u = inconclusive; x = not tested or not shown; [ ] = dose if it differs, or a comment. The call rests on the fitted dose curve; in most records, active means well fitted curve in the direction sought with a large enough effect; inconclusive means small, poorly fitted or top-dose-only effect, or another doubt; inactive means no such curve, though single readings can be large; an effect the other way counts as inactive or inconclusive. Potency means the concentration at half of the fitted maximal effect.

SMILES	KinaseGlo FLuc	SMN2 splice enh	Rab9 prom act	NPC1 promoter act	ELG1 genotoxic	FLuc modulator
CCOC(=O)c1c(C)[nH]c(C(=O)O)c1C	6%	8%	2%	1%	2%	3%
Cc1ccc(-n2nc(CO)c(C(=O)NCCCc3ccccc3)n2)cc1	x	-11%	x	x	x	-6%
N.N.N.N.N.N.N.N.N.N.N.N.N.N.O.O.[Ru+4].[Ru+5].[Ru+5]	x	x	-11%[46.1 µM]	-12%[46.1 µM]	x	x
Cc1cc([N+](=O)[O-])ccc1NC(=O)/C=C/c1cccs1	-1%	16µM*	u	u	22%	u
CCCCn1c(N)c(N(CC(C)C)C(=O)CCS(=O)(=O)c2ccc(C)cc2)c(=O)[nH]c1=O	x	x	0%	-1%	-3%	15%
COc1ccc(-c2csc(NC(=O)c3cccc(N4C(=O)CCC4=O)c3)n2)cc1C	x	x	0%	1%	-6%	11µM*
CCCCNC(=O)c1cc(-c2ccc3c(c2)OCO3)on1	x	x	2µM*	3.5µM*	u	2.7µM*
Cc1ccc2nc(N(CCCN(C)C)C(=O)c3ccc4ncsc4c3)sc2c1	x	x	4µM*	u	u	17µM*
O=C(/C=C/Nc1ccccc1)C(F)(F)F	-1%	16%	2%	-3%	1%	-7%
COc1ccc(NC(=O)CN(C)C(=O)c2cc(-c3ccco3)nc3ccccc23)cc1	x	x	-1%	-3%	-9%	17µM*
O=C(Nc1ccc2c(c1)OCCO2)c1cccnc1	-10%	u	4µM*	u	u	u
COc1cc(C)ccc1OCCCOc1ccccc1Br	-3%	3%	1.4µM*	u	u	19µM*
CCOC(=O)C1CCCN(C(=O)c2cc3cc(Br)ccc3oc2=O)C1 (stereo not drawn)	2%	-10%	0%	-3%	-3%	-5%
COC(=O)Cc1ccc(NC(=S)N2CCCCC2C)cc1 (stereo not drawn)	-4%	6%	18%	10%	10%	4.8µM*
CCOCC(=O)Nc1nnc(C2CCCCC2)s1	3%	13µM*	u	u	u	u
NC(=O)c1ccsc1NC(=O)CSc1ccccc1F	-4%	u	u	u	10µM*	21µM*
CCCn1c2ccccc2c2nc3ccccc3nc21	2%	1%	2%	-2%	-6%	2%[2.3 µM]
COc1ccc(NCc2nnc(SCC(=O)Nc3cc(C)cc(C)c3)o2)cc1	1%	-6%	9%	2%	3%	u
COc1ccccc1C(=O)COC(=O)CCN=C1NS(=O)(=O)c2ccccc21	x	x	-5%	-2%	4%	2%
COc1ccccc1CCNS(=O)(=O)CCNC(=O)c1ccccc1	x	x	-1%	-5%	1%	4%
Cc1cc(-c2nnc(SCC(=O)Nc3ccc(C)c(C)c3)n2N)n[nH]1	x	x	6%	18%	1%	11µM*
Cc1ccc(-n2nnnc2SCC(=O)Nc2ccc(N3CCN(C)CC3)cc2)c(C)c1	x	x	-11%	6%	-1%	-2%
O=C(Nc1ccc2oc(=O)ccc2c1)c1ccc(-c2cccc([N+](=O)[O-])c2)o1	x	x	1%	0%	3%	-3%
Cc1ccc(-n2c(C)cc(/C=N/NC(N)=S)c2C)cc1	-2%	-8%	1%	0%	0%	u
Cc1ccc(C2C(C#N)=C(N)SC(N)=C2C#N)cc1	-1%	-3%	11%	2%	0%	-1%
CCCCOc1ccc(C(=O)N2CCCC2)cc1	-16%	11µM*	25%	21%	18µM*	u
CC(=O)Nc1cccc(NC(=O)COc2ccc3c(c2)OCO3)c1	x	x	28%	5%	9%	9.5µM*

Bioassay records (PubChem BioAssay)
